In PubChem BioAssay AID652098 (National Center for Advancing Translational Sciences (NCATS), 2013):
Activity calls are given as the source filed them.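 The calls were made as follows: active = glucosylsphingosine level at or below 0.14 pmol/ug; inactive = the rest.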

Experiment: Extended Characterization of Activators of N370S glucocerebrosidase as a Potential Chaperone Treatment of Gaucher Disease: Glucosylsphingosine in Macrophages
Settings: Gaucher patient macrophages, glucosylsphingosine LC-MS/MS; stronger effect = lower value
Text: Glucocerebrosidase (GCase) catalyzes the hydrolysis of beta-glucocerebroside (GC) to glucose and ceramide in lysosomes. Mutations in the glucocerebrosidase gene result in Gaucher disease, an autosomal recessive lysosomal storage disorder. Many of the mutations encountered in patients with Gaucher disease are missense alterations that may cause misfolding, decreased stability and/or mistrafficking of this lysosomal protein. […] These inhibitors include iminosugar analogs and other inhibitors that were discovered as part of previous work. However, the enhancement of enzyme activity by the chaperone action of an enzyme inhibitor must be balanced against the direct inhibition of the enzyme. […] In this extended characterization of our probe, we have further characterized the activity of probes in relevant models of Gaucher disease. This assay attempts to quantitate glucosylsphingosine in patient-derived macrophages following compound incubation. NIH Chemical Genomics Center [NCGC] NIH Molecular Libraries Probe Production Centers Network [MLPCN] MLPCN Grant: MH086442 Assay Submitter (PI): Ellen Sidransky, NHGRI
Glucosylsphingosine was measured by liquid chromatography-tandem mass spectrometry as previously described by Tropak et al. Chembiochem 2008, 9, 2650-2662.
For `C#Cc1ccc(NC(=O)c2cnn3c(C)cc(C)nc23)cc1`, the glucosylsphingosine level was 0.135 pmol/µg (active).
